Compound activity deposited in PubChem BioAssay by National Center for Advancing Translational Sciences (NCATS).
SMN2 splice enh = increases expression of the SMN2 splice variant; HEK293 SMN2-luciferase splicing reporter, luminescence, 30-36 h; Potency, µM (doses to about 46.1 µM), most hits filed as activators; hit rate 2.8% among 210,000; also: nearly all actives have a fitted effect of over 55% in size
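HEK293 cells carry an SMN2 minigene-luciferase reporter in which exon 7 inclusion puts luciferase in frame. Cells were seeded at 2000 cells/well, attached for 10-12 hours, then exposed to compounds for 30-36 hours at 37C before ONE-Glo luminescence.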
FLuc counter = counter-screen for miR-21 project: firefly luciferase inhibitors or activators; P08659; purified FLuc, Km substrates, luminescence inhibition; Potency, µM (top dose mostly 57.5 µM), hits mostly inhibitors; hit rate 6.9% among 360,000; AID 588342; also: nearly all actives have a fitted effect of over 55% in size
Target sequence (P08659 whole entry, looked up): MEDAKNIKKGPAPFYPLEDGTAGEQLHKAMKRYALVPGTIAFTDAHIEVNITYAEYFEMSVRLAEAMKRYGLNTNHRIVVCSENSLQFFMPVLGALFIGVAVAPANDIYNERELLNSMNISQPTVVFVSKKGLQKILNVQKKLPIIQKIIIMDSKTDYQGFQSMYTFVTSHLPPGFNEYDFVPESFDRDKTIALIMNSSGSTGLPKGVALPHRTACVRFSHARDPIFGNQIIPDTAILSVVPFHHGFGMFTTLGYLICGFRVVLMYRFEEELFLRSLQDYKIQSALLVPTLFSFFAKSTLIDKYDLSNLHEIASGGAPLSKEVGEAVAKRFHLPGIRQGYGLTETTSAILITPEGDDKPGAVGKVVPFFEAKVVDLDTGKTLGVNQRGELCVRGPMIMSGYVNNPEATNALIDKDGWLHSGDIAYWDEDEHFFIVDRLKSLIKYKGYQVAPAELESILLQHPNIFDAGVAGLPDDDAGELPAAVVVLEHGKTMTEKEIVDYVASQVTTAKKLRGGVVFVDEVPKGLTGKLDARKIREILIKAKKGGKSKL
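Purified P. pyralis luciferase (10nM final) with 10uM D-luciferin and 10uM ATP (Km levels) in 50mM Tris acetate pH 7.5, 10mM Mg acetate, 0.01% Tween-20, 0.05% BSA; qHTS 6-point titration, ~60 µM downward; luminescence read.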
Rab9 promoter act = Rab9 promoter activation; Huh7 Rab9 promoter-luciferase reporter, luminescence, 24 h; Potency, µM (top dose mostly 9.22 µM), usual class: activators; hit rate 2.8% among 320,000; also: nearly all actives have a fitted effect of over 60% in size
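Huh7 cells stably carrying a Rab9 promoter-luciferase reporter, 1500 cells per well in OP-MEM I with 10% FBS, treated with compound 24 hours at 37C. Luciferase activity read by luminescence after 10 minutes with Amplite reagent.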
ELG1 DNA repair = ELG1-dependent DNA repair inhibition | hit rate 2.3% among 330,000 | Potency, µM (doses to about 46.1 µM), most hits filed as inhibitors | HEK293T ELG1-luciferase reporter, luminescence, 16 h; DNA damage induced by 5-fluorouridine; also: nearly all actives have a fitted effect of over 55% in size
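HEK293T cells expressing luciferase-tagged ELG1 (2,000/well) received 5-Fluorouridine plus compound or DMSO for 16 hr at 37 °C. Luciferase was read by ONE-Glo luminescence after 30 min at room temperature.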
ELG1 genotox = inducers of genotoxicity in HEK293T ELG1-luciferase cells. HEK293T ELG1-luciferase reporter, luminescence, 16 h. Potency, µM (doses to about 46 µM), actives largely listed as activators. hit rate 1.3% among 330,000. AID 504466; also: nearly all actives have a fitted effect of over 60% in size
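After overnight (16 hr) compound treatment at 37 °C, ELG1-luciferase HEK293T cells were lysed with ONE-Glo; luminescence quantified 30 min later at room temperature.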
NPC1 promoter act = activates the NPC1 promoter; hit rate 2.4% among 320,000; Potency, µM (doses to about 9.22 µM), actives largely listed as activators; Huh7 NPC1 promoter luciferase reporter, 24 h; also: nearly all actives have a fitted effect of over 60% in size
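NPC1 promoter–luciferase Huh7 cells; 24 h compound; luminescence.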
Of the large screens only hits and unclear results are named; the others gave an inactive call. In the library only some 9.3% were active in any assay of this set; here they are far more common. Calls follow the shape of the dose curve; as a rule, active = well fitted curve in the direction sought with a large enough effect; inconclusive = small, poorly fitted or top-dose-only effect, or another doubt; inactive = no such curve, though single readings can be large; an effect the other way counts as inactive or inconclusive.

CC(=O)Oc1ccc2c(=O)c(Oc3ccccc3[N+](=O)[O-])coc2c1	none
CCn1c(SCc2cccc(F)c2)nnc1-c1cccnc1	none (no result: SMN2 splice enh)
O=C(NNc1ccc(O)cc1)c1ccc(Br)cc1	FLuc counter inconclusive, ELG1 DNA repair 5.8µM
O=C(Nc1ccccc1)c1ccc(-c2ccc(Br)cc2)o1	SMN2 splice enh inconclusive, FLuc counter 6µM, ELG1 DNA repair inconclusive, ELG1 genotox inconclusive
CCC(=O)Nc1nc2ccc3sc(C)nc3c2s1	FLuc counter 6.7µM, Rab9 promoter act inconclusive, ELG1 genotox inconclusive, NPC1 promoter act inconclusive
Cc1nc2cc(NCc3cc([N+](=O)[O-])ccc3O)ccc2n1Cc1ccccc1	FLuc counter inconclusive, Rab9 promoter act inconclusive
CC(=O)c1cccc(N(CC(=O)Nc2ccccc2C(=O)N2CCCC2)S(C)(=O)=O)c1	none (no result: SMN2 splice enh)
O=C(/C=C/c1ccc([N+](=O)[O-])cc1)NCc1cccs1	FLuc counter inconclusive, ELG1 DNA repair inconclusive
Clc1ccc(OCc2nnc(-c3ccccc3Br)o2)c(Cl)c1	SMN2 splice enh inconclusive, FLuc counter 6.01µM, Rab9 promoter act 3.98µM, ELG1 DNA repair inconclusive, ELG1 genotox inconclusive, NPC1 promoter act 3.16µM
Cc1cccc(N2CCN(c3ncnc4c3nc3n4CCCCC3)CC2)c1C	none (no result: SMN2 splice enh, Rab9 promoter act, ELG1 DNA repair, ELG1 genotox, NPC1 promoter act)
CC(Sc1n[nH]c(-c2ccccc2F)n1)C(=O)Nc1ccc(S(N)(=O)=O)cc1 (configuration not stated)	none (no result: SMN2 splice enh)
O=C(Nc1cccnc1)c1noc2c1CCCC2	FLuc counter inconclusive, Rab9 promoter act inconclusive, ELG1 DNA repair inconclusive, ELG1 genotox inconclusive, NPC1 promoter act inconclusive
Cn1c2ccccc2c(=O)c2ccc(C#Cc3ccccn3)cc21	ELG1 DNA repair inconclusive (no result: SMN2 splice enh)
Cc1ccc(-c2nnc(SCc3ccccc3)o2)cc1	FLuc counter 4.8µM (no result: SMN2 splice enh, Rab9 promoter act, ELG1 DNA repair, ELG1 genotox, NPC1 promoter act)
Cc1nc2ccc(NC(=O)c3cccs3)cc2s1	FLuc counter 17µM, Rab9 promoter act 2.5µM, ELG1 DNA repair inconclusive, ELG1 genotox inconclusive, NPC1 promoter act 3.5µM (no result: SMN2 splice enh)
COc1ccc(-c2cc3cc(OC)c(OC)cc3c(C)n2)cc1C	FLuc counter 17µM (no result: SMN2 splice enh)
Cc1ccc(NC(=O)c2cc3c(=O)oc4ccccc4c3s2)nc1	none
COc1ccc2nc(NC(=O)Nc3ccccc3OC)sc2c1	FLuc counter 0.953µM, Rab9 promoter act 0.631µM, ELG1 DNA repair inconclusive, ELG1 genotox inconclusive, NPC1 promoter act inconclusive (no result: SMN2 splice enh)
CCN1CCS/C1=C\C=C\C1=[N+](CC)CCS1	ELG1 DNA repair 0.58µM
Cc1cccc(Nc2nc3ccccc3s2)c1C	SMN2 splice enh 10µM, FLuc counter 2.39µM, Rab9 promoter act 2.51µM, ELG1 DNA repair inconclusive, ELG1 genotox 6.51µM, NPC1 promoter act 3.16µM
O=c1[nH]c2cc3c(cc2cc1CN(Cc1cccnc1)C(=S)NCc1ccco1)OCO3	ELG1 DNA repair 12µM (no result: SMN2 splice enh)
CCN(CC)c1ccc(/C=N/OC(C)C(=O)Nc2ccc(C)cc2)cc1 (configuration not stated)	FLuc counter inconclusive
O=C(Nc1ccccc1)c1ccc(-c2ccc([N+](=O)[O-])cc2)o1	FLuc counter 13µM, ELG1 DNA repair inconclusive, NPC1 promoter act inconclusive (no result: SMN2 splice enh)
COc1ccc2c(c1)Cc1sc(NC(=O)c3cccs3)nc1-2	SMN2 splice enh inconclusive, FLuc counter inconclusive, Rab9 promoter act 2.8µM, ELG1 DNA repair inconclusive, ELG1 genotox inconclusive, NPC1 promoter act 4µM
C/C(=N\Nc1nc2ccccc2[nH]1)c1ccc([N+](=O)[O-])cc1	none (no result: SMN2 splice enh)
CC(=O)N1CCC2(CC1)CC(=O)c1cc(OCC(=O)N3CCOCC3)ccc1O2	none
Cc1ccc2c(C)c(C(=O)N(C)C(C)c3ccon3)oc2c1C (configuration not stated)	FLuc counter 15µM, Rab9 promoter act 3.2µM, ELG1 DNA repair inconclusive, ELG1 genotox inconclusive, NPC1 promoter act inconclusive (no result: SMN2 splice enh)
Cc1ccc(N2CC(NC(=O)c3cccs3)CC2=O)cc1 (configuration not stated)	none (no result: SMN2 splice enh, Rab9 promoter act, ELG1 DNA repair, ELG1 genotox, NPC1 promoter act)
CCn1c(C(=O)N2CCC(C(=O)NCc3ccc4c(c3)OCO4)CC2)cc2sccc21	ELG1 DNA repair 7.3µM
CCc1cc(C(=O)COc2ccc(F)cc2)c(O)cc1O	FLuc counter inconclusive, ELG1 DNA repair inconclusive (no result: SMN2 splice enh)
COc1ccc(S(=O)(=O)N2CCCC(C(=O)NC3CC3)C2)cc1Cl (configuration not stated)	none (no result: SMN2 splice enh)
CC1CCN(c2ccc(-c3ccc(NC(=O)C(F)(F)F)cc3)nn2)CC1	FLuc counter inconclusive, Rab9 promoter act 0.5µM, ELG1 DNA repair inconclusive, ELG1 genotox 0.73µM, NPC1 promoter act 0.13µM (no result: SMN2 splice enh)
COc1ccc(N(C(=O)c2ccco2)C(C(=O)NC2CCCC2)c2ccc(OC)c(OC)c2)cc1 (configuration not stated)	none (no result: SMN2 splice enh)
Cc1cc(=O)n2[nH]c(-c3ccc(C(C)(C)C)cc3)cc2n1	FLuc counter 11µM, ELG1 DNA repair inconclusive
COCc1nc(-c2cc(OC)c(OC)c(OC)c2)no1	none
O=C(Cn1c(=O)n(CCCS(=O)(=O)C2CCCCC2)c(=O)c2ccccc21)Nc1ccccc1C(F)(F)F	none (no result: Rab9 promoter act, ELG1 DNA repair, ELG1 genotox, NPC1 promoter act)
OCCN1CCN(CC(O)COc2ccc(-c3ccccc3)cc2)CC1 (configuration not stated)	FLuc counter inconclusive, ELG1 DNA repair inconclusive, ELG1 genotox inconclusive
NC(=O)N/N=C(/CCCCCC/C(=N\NC(N)=O)c1ccccc1)c1ccccc1	ELG1 DNA repair inconclusive (no result: SMN2 splice enh)
CCn1c(C(=O)N2CCC(C(=O)NCCc3ccccc3)CC2)cc2sccc21	none (no result: Rab9 promoter act, ELG1 DNA repair, ELG1 genotox, NPC1 promoter act)
CSc1ccc(CCNC(=O)CCc2nnc3ccc(N4CCC5(CC4)OCCO5)nn23)cc1	ELG1 DNA repair 9.2µM (no result: SMN2 splice enh)
C=CCn1c(C)cc(C2=NNC(=NC(C)(C)C)SC2)c1C	FLuc counter 0.34µM, Rab9 promoter act inconclusive, ELG1 DNA repair inconclusive, ELG1 genotox 0.58µM, NPC1 promoter act inconclusive
COc1ccc2occ(CC(=O)Nc3ccc(S(=O)(=O)Nc4nccc(C)n4)cc3)c2c1	FLuc counter inconclusive (no result: Rab9 promoter act, ELG1 DNA repair, ELG1 genotox, NPC1 promoter act)
CCC(=O)N1CCc2cc(Br)cc(S(=O)(=O)N3CCC(C(=O)Nc4cccc(C)c4)CC3)c21	none (no result: Rab9 promoter act, ELG1 DNA repair, ELG1 genotox, NPC1 promoter act)
CC1(C)Cc2c(cnn2-c2ccc(F)cc2)C(NC(=O)CCN2CCCC2=O)C1 (configuration not stated)	FLuc counter inconclusive, ELG1 DNA repair inconclusive (no result: SMN2 splice enh)
Nc1[nH]c(N=NC(=O)c2ccccc2)c2ccccc12	SMN2 splice enh 2.8µM, FLuc counter 4.8µM, Rab9 promoter act 1.1µM, ELG1 DNA repair inconclusive, ELG1 genotox inconclusive, NPC1 promoter act 1.8µM
CC(=O)N1CCN(c2ccc(NC(=O)c3ccc(F)cc3)cc2)CC1	none (no result: SMN2 splice enh)
Cn1c2ccccc2c2ncn(CCC3=CCCCC3)c(=O)c21	FLuc counter 16.9µM, Rab9 promoter act 4.47µM, ELG1 DNA repair inconclusive, ELG1 genotox inconclusive (no result: SMN2 splice enh)
COc1ccc(CCNC(=O)CSc2nnc(-c3ccccc3)c3ccccc23)cc1OC	ELG1 DNA repair inconclusive
